Cruzain inh Det: qHTS Assay for Promiscuous and Specific Inhibitors of Cruzain (with detergent). purified cruzain, Z-FR-AMC fluorescence, 0.01% Triton. Potency, µM, hits mostly inhibitors. hit rate 0.43% among 200,000. AID 1478, 2009; further: nearly all actives have a fitted effect of over 40% in size
Target sequence (P25779 123-467 limits assumed): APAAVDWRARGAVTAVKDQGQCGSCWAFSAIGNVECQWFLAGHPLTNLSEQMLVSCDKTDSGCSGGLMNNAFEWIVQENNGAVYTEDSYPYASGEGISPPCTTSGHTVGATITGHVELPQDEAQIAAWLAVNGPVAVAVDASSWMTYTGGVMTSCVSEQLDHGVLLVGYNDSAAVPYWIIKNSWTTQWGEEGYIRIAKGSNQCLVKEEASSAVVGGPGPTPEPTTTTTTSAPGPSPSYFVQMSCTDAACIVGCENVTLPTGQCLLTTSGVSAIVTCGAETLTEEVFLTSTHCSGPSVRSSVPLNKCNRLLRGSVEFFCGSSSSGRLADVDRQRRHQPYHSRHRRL
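Compounds were screened in titration against cruzain (1.5 nM) with 0.01% Triton X-100 to counter colloidal aggregation. Activity was the AMC fluorescence increase over 60 s after adding 2 uM Z-FR-AMC at pH 5.5.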
Cruzain inh noDet: qHTS Assay for Promiscuous and Specific Inhibitors of Cruzain (without detergent) | purified cruzain, Z-FR-AMC fluorescence, no detergent | Potency, µM, usual class: inhibitors | hit rate 2.3% among 200,000 | AID 1476, 2009; further: nearly all actives have a fitted effect of over 40% in size
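Purified cruzain at 1.5 nM, pre-incubated 15 min with compound at room temperature in 100 mM sodium acetate pH 5.5, 5 mM DTT, 0.00005% Triton X-100. Reaction started with 2 uM Z-FR-AMC; AMC fluorescence increase over 60 s gives rate.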
FBPA Giardia inh: qHTS Assay for Inhibitors of Fructose-1,6-bisphosphate Aldolase from Giardia Lamblia. A8B2U2. purified Giardia FBPA. Potency, µM (highest dose often 59.6 µM), actives largely listed as inhibitors. hit rate 0.71% among 290,000; further: nearly all actives have a fitted effect of over 55% in size
Target sequence (A8B2U2 whole entry, looked up): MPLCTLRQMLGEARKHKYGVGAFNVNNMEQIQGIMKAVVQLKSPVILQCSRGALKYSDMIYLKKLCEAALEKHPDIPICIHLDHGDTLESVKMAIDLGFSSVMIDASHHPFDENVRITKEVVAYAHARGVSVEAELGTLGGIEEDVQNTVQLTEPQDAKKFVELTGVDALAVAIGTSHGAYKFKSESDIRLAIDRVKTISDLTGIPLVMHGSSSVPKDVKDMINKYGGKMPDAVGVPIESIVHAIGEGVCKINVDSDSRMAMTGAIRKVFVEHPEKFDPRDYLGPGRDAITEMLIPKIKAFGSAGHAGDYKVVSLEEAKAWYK
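Giardia FBPA (40 nM reagent) was preincubated 10 min at RT with compound (up to 57.5 uM final), then substrate plus GAPDH/TPI/NAD/arsenate coupling system with diaphorase/resazurin was added; resorufin fluorescence (525/598 nm) was read after 20 min.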
Of the large screens only hits and unclear results are named; the others gave an inactive call. The sample as a whole holds a higher share of hits than the screen did. The call rests on the fitted dose curve; in most records, active means well fitted curve in the direction sought with a large enough effect; inconclusive means small, poorly fitted or top-dose-only effect, or another doubt; inactive means no such curve, though single readings can be large; an effect the other way counts as inactive or inconclusive.

COc1ccc(C(=O)Nc2cc(C)c(O)c(-c3nc4ccccc4s3)c2)cc1OC	none (no result: FBPA Giardia inh)
O=C(NCCCN1CCN(c2ccc(F)cc2)CC1)c1cnn(-c2ccc(F)cc2)c1-n1cccc1	none (no result: FBPA Giardia inh)
CC[C@H](C)[C@H](NC(=O)[C@@H](N)Cc1ccc(O)cc1)C(=O)NCC(=O)N[C@@H](CO)C(=O)N[C@@H](CCCN=C(N)N)C(N)=O	none (no result: Cruzain inh Det, Cruzain inh noDet)
O[C@@H](C1=C/C(=C\c2ccncc2)c2ccccc21)c1ccncc1	none (no result: FBPA Giardia inh)
CN(C)c1ccc(C(CNC(=O)c2ccc(C#N)cc2)c2c[nH]c3ccccc23)cc1 (stereo not drawn)	Cruzain inh noDet inconclusive
NS(=O)(=O)c1cccc(NC(=O)COC(=O)Cc2ccc(S(=O)(=O)N3CCCCC3)s2)c1	none (no result: Cruzain inh Det, Cruzain inh noDet)
O=C(Cn1c(=O)n(Cc2nc(-c3ccccc3)no2)c(=O)c2cc3c(cc21)OCO3)Nc1ccc(Cl)cc1	Cruzain inh noDet 10µM (no result: FBPA Giardia inh)
COc1ccc(-c2nnc(SCC(=O)Nc3sc4c(c3C#N)CCCC4)n2-c2ccccc2)cc1	Cruzain inh noDet inconclusive
COc1ccccc1N1Cc2ccccc2C1	Cruzain inh noDet 16µM
N#Cc1cc(C(=O)c2cc(Cl)ccc2O)cn(-c2ccccc2)c1=O	none
CCCOc1ccccc1NC(=O)CC1Nc2ccccc2NC1=O (stereo not drawn)	Cruzain inh noDet 12.6µM
CC(C)(C)c1cc(C#N)cc(Br)c1OP(=O)(Oc1c(Br)cc(C#N)cc1C(C)(C)C)c1ccccc1	none (no result: FBPA Giardia inh)
Cc1cccc(N2C(=O)C(Cl)=C(N3CCOCC3)C2=O)c1	none (no result: Cruzain inh Det, Cruzain inh noDet)
O=C1OC(c2ccccc2)=N/C1=C\C=C\c1ccccc1[N+](=O)[O-]	Cruzain inh Det 13µM, Cruzain inh noDet 16µM
COc1ccccc1OCC(=O)Nc1ccc(-c2nnc(-c3ccco3)o2)cc1	none (no result: Cruzain inh Det, Cruzain inh noDet)
Cc1ccc(NC(=O)c2cc(C(=O)c3cc(Cl)ccc3O)cn(-c3ccc(C)cc3)c2=O)cc1	Cruzain inh noDet 5.01µM
COc1ccccc1CNC(=O)CN1N=C(c2ccccc2)CCC1=O	none (no result: FBPA Giardia inh)
CC1=Nc2cc(C(=O)NCCc3ccc(Cl)cc3)ccc2Sc2ccc(C)cc21	Cruzain inh noDet 10µM (no result: FBPA Giardia inh)
O=C1CCCN1CCCNc1ncnc2c1[nH]c1ccc(Cl)cc12	Cruzain inh Det 25.1µM, Cruzain inh noDet 15.8µM
COc1ccc(CC(=O)Nc2ccc(-c3noc(-c4cc(OC)c(OC)c(OC)c4)n3)cc2)cc1	none
CCOCCCn1c(SCC(=O)Nc2ccccc2CC)nc2ccccc2c1=O	none (no result: FBPA Giardia inh)
CC1=Nc2cc(C(=O)NC3CCCC3)ccc2Sc2ccc(Br)cc21	Cruzain inh noDet inconclusive (no result: FBPA Giardia inh)
CCN(CC)C(=O)CSc1nc(-c2ccccc2)ccc1C#N	none (no result: Cruzain inh Det, Cruzain inh noDet)
BrC(Br)C(Br)Br	none (no result: FBPA Giardia inh)
O=C(c1c2c(nc3ccccc13)C(=O)N(C1CCCCC1)C2)N1CCN(c2ccc(F)cc2)CC1	none (no result: FBPA Giardia inh)
COCCN(CCOC)Cc1c(O)ccc2c3c(c(=O)oc12)CCC3	Cruzain inh Det inconclusive, Cruzain inh noDet inconclusive
CC(=O)[O-].CC(=O)[O-].O.O.O.[Pb+2]	none (no result: FBPA Giardia inh)
O=C(Nc1ccc(Cl)c(-c2nc3cc(Cl)ccc3o2)c1)c1cc2ccccc2o1	Cruzain inh noDet inconclusive (no result: FBPA Giardia inh)
COc1ccc(-c2nn(C)c3sc(C(=O)Nc4cc(OC)c(OC)c(OC)c4)cc23)cc1OC	Cruzain inh noDet inconclusive (no result: FBPA Giardia inh)
S=C1NCCc2ccccc2C1c1ccccc1Cl (stereo not drawn)	Cruzain inh Det inconclusive, Cruzain inh noDet inconclusive
Nc1nc(-c2cccnc2)cc(-c2cc(-c3cccnc3)nc(N)n2)n1	none (no result: FBPA Giardia inh)
O=C1CCC[C@@H]2CC(NCc3ccc(Cl)c(Cl)c3)C[C@@H]3CCN1[C@H]23 (stereo partly drawn)	none
C=CCNc1ncnc2c1[nH]c1ccc(C)cc12	none
O=C(Nc1cc(-c2ccccc2F)nn1-c1ccccc1)c1ccccc1Br	Cruzain inh noDet 32µM (no result: FBPA Giardia inh)
CCOC(=O)c1c(-c2ccccc2Cl)csc1NC(=O)c1cc(S(=O)(=O)N2CCOCC2)ccc1C	Cruzain inh noDet 25.1µM
O=C(Cn1c(=O)n(Cc2nc(-c3ccccc3)no2)c(=O)c2cc3c(cc21)OCO3)Nc1ccccc1	Cruzain inh noDet inconclusive (no result: FBPA Giardia inh)
c1ccc(C2=Nc3ccccc3OC2)cc1	none
O=c1cc(NCc2ccccc2)nc2n1CCCS2	Cruzain inh noDet 25.1µM
Cc1c(C(=O)N/N=C/c2ccc(N(C)C)cc2)[nH]c2ccc(Cl)cc12	Cruzain inh noDet 10µM
COc1ccc(C2CC(=O)c3c([nH]c(C(=O)OCc4ccccc4)c3C)C2)cc1OC (stereo not drawn)	none (no result: FBPA Giardia inh)
Cc1ccc(SCc2ccc(C(=O)Nc3cccc([N+](=O)[O-])c3)cc2)cc1	Cruzain inh noDet 20µM
CCCCC/C=C\C/C=C\C/C=C\C/C=C\CCCC(=O)N(Cc1ccc(O)c(Cl)c1)Cc1ccc(O)c(Cl)c1	Cruzain inh Det inconclusive, Cruzain inh noDet inconclusive
COc1cccc(CNS(=O)(=O)c2ccc(S(=O)(=O)N3CCCC3)cc2)c1	FBPA Giardia inh 7.92µM (no result: Cruzain inh Det, Cruzain inh noDet)
S=C1NCCc2ccccc2C1c1ccccc1 (stereo not drawn)	Cruzain inh Det inconclusive, Cruzain inh noDet 32µM
O=C(CCCOc1ccccc1)NCCc1nc2ccccc2[nH]1	none (no result: Cruzain inh Det, Cruzain inh noDet)
CCn1c(CCNC(=O)c2ccc(F)cc2)nc2ccccc21	Cruzain inh Det 22µM, Cruzain inh noDet 2.5µM
Clc1ccccc1-c1nc(Nc2ccccc2)nc2ccc(Br)cc12	Cruzain inh noDet 25µM (no result: FBPA Giardia inh)
CCOc1ccc2nc(N/C(N)=N/C(=S)Nc3cccc(OC)c3)nc(C)c2c1	none (no result: Cruzain inh Det, Cruzain inh noDet)
CCOc1ccc(S(=O)(=O)N(C)c2ccc(OCC(=O)Nc3nc(-c4cc(OC)ccc4OC)cs3)cc2)cc1	Cruzain inh noDet 7.9µM
Cc1ccc(-n2ncc3c(N4CCC(C)CC4)ncnc32)cc1C	none (no result: FBPA Giardia inh)
COc1cc2ccccc2cc1C(=O)Nc1ccc2oc(-c3ccc(Cl)cc3)nc2c1	none (no result: FBPA Giardia inh)
O=C(Nc1ccc(O)c(-c2nc3ccccc3s2)c1)C1=COCCO1	none
Cc1cc(=O)oc2cc(OCC(=O)NCCc3nc4ccccc4[nH]3)ccc12	Cruzain inh Det 13µM, Cruzain inh noDet 2.5µM
O=C(CCN1C(=O)c2ccccc2C1=O)Nc1ccc(-c2nc3ccccc3s2)cc1	Cruzain inh noDet 25µM
CC[C@H](C)[C@H](NC(=O)[C@H](Cc1ccccc1)NC(=O)[C@H](CC(C)C)NC(=O)[C@H](CCSC)NC(=O)[C@H](CCC(=O)O)NC(=O)[C@H](CCC(=O)O)NC(=O)[C@H](CC(=O)O)NC(=O)[C@H](CO)NC(=O)[C@@H]1CCCN1C(=O)[C@H](CCCCN)NC(=O)[C@@H](N)[C@@H](C)O)C(=O)N[C@@H](Cc1ccc(O)cc1)C(=O)NCC(=O)N[C@@H](Cc1cnc[nH]1)C(=O)N[C@@H](Cc1ccc(O)cc1)C(=O)N[C@@H](CCCCN)C(=O)N[C@@H](CCC(N)=O)C(=O)N[C@@H](C)C(=O)N[C@H](C(=O)N[C@H](C(=O)NCC(=O)N[C@@H](CC(=O)O)C(=O)N[C@H](C(=O)N[C@@H](CC(N)=O)C(=O)N[C@H](C(=O)N[C@@H](CCC(=O)O)C(=O)N[C@@H](CCCNC(=N)N)C(=O)N1CCC[C@H]1C(=O)NCC(=O)N[C@@H](CCSC)C(=O)N[C@@H](CC(C)C)C(=O)N[C@@H](CC(=O)O)C(=O)N[C@@H](Cc1ccccc1)C(=O)N[C@H](C(=O)O)[C@@H](C)O)[C@@H](C)O)[C@@H](C)CC)C(C)C)[C@@H](C)O	none (no result: Cruzain inh Det, Cruzain inh noDet)
Cc1ccc(Nc2ccc(N3CCN(C(=O)c4cccc([N+](=O)[O-])c4)CC3)nn2)cc1	none (no result: FBPA Giardia inh)
O=C(COc1cc(=O)n2c(n1)SCCC2)c1ccccc1	none
CC(NC(=O)C1CCN(S(=O)(=O)c2cc([N+](=O)[O-])ccc2Cl)CC1)c1ccccc1 (stereo not drawn)	none
O=C(NNC(=O)c1sc2cccc(Cl)c2c1Cl)Nc1ccccc1	Cruzain inh noDet 10µM
